Inhibition data for 1 compound are collected here from PubChem BioAssay AID1788 (Vanderbilt High Throughput Screening Facility, 2009).

A number with no mark means an inactive call. How the calls were made is not given here.

This experiment has as its system Platelet Activating Factor (PAF) (human). The experiment is described as follows: PubChem AID 1788. The following applies: MDS Pharma lead profiling panel, radioligand binding, at 10 µM, stronger effect = higher value.

`CCOC(=O)N1CCC(NCCNC(=O)c2ccccc2C)CC1`: the inhibition is 0%.
